The test system of one assay is Lefty1. Nature of the assay: Lefty1 binders on small-molecule microarrays, primary screen, biochemical, small-molecule microarray, 635/667 nm fluorescence (AID 1139). The following applies: small-molecule microarray binding, fluorescence 635/667; higher = more signal.
As to `COCCCNC(=O)[C@]1(CCC(=O)OC(C)(C)C)N=C(c2ccc(OCCCO)cc2)O[C@@H]1c1ccccc1`, the composite z-score was -0.989.

`CN(C)C(=O)[C@@]1(Cc2ccccc2N=[N+]=[N-])COC(c2ccc(OCCCO)cc2)=N1` gave a composite z-score of -0.349.

The compound `CCCc1cccc(=O)o1` returned a composite z-score of 0.614. On the same count and under the same terms, the value for `CC(C)C[C@@H]1NC(=O)[C@H]2C[C@@H](C(=O)NCCCCCC[N+](C)(C)C)[C@@H](c3cccc(OCCO)c3)N2C1=O` was 0.691; that for `[N-]=[N+]=Nc1ccccc1C[C@]1(C(=O)NCc2ccccc2)N=C(c2ccc(OCCCO)cc2)O[C@H]1c1ccccc1` was 0.0213. On the same count and under the same terms, next, `C[C@@H]1ON(c2ccc(C(=O)OC(C)(C)C)cc2)[C@H](c2ccc(Br)cc2)[C@H]1C(=O)N1C(=O)OC[C@H]1Cc1ccccc1`: 0.822.

The subject of the next assay is wheat germ agglutinin (Triticum aestivum), Alexa647-labelled. Nature of the assay: wheat germ agglutinin binders on compound microarrays, profiling panel, artefact control for SMM control-protein annotation, biochemical, small-molecule microarray, 635/667 nm fluorescence (AID 1140).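 Also: score merges 667 nm feature emission with signal to noise over triplicate slides.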 The following applies: WGA-A647 binding, 635 nm fluorescence, higher = more signal.
`Cc1ccc(S[C@]2(C(=O)NCC(F)(F)F)CC(=O)N(Cc3ccccc3)[C@@H]2c2ccc(CO)cc2)cc1` came in with a composite z-score of -0.693. Same read-out and setting: next, `O=C1O[C@@H](c2ccccc2)[C@@H](c2ccccc2)N2[C@@H](c3ccccc3OCCO)[C@]3(C(=O)Nc4ccccc43)[C@@H](C(=O)NC[C@H](O)c3ccccc3)[C@H]12`: -0.545; `COc1ccc([Si](C)(C)[C@@H]2[C@@H](CC(=O)N3CCC[C@H]3CO)O[C@]3(C(=O)N(Cc4ccc(N5C(=O)c6cccc7cccc5c67)cc4)c4ccccc43)[C@H]2C)cc1`: 0.719. Still for that read-out and setting: the value for `O=C1NC(=O)C2C1C=CC(C(O)c1ccc(Br)cc1)N2Nc1ccccn1` (stereo unspecified) was 0.806; that for `O=C1C2C=CC(C(O)c3cc(C(F)(F)F)cc(C(F)(F)F)c3)N(Nc3ccc([N+](=O)[O-])cc3)C2C(=O)N1c1ccccc1` (stereo unspecified) was 0.599. The same measure, in the same setting: next, `O=C1O[C@@H](c2ccccc2)[C@@H](c2ccccc2)N2[C@@H](c3ccccc3OCCO)[C@]3(C(=O)Nc4ccc(C#CCCO)cc43)[C@@H](C(=O)Nc3nc4ccccc4s3)[C@H]12`: 1.23. The compound `COc1ccccc1CN1C(=O)c2ccccc2[C@](Cc2ccccc2I)(C(=O)NC(C)C)[C@@H]1c1ccc(CO)cc1` showed a composite z-score of 1.16. Same read-out and setting: the value for `COC(=O)C(CC#Cc1ccc2c(c1)[C@]1(C(=O)N2)[C@H](C(=O)O)[C@H]2C(=O)O[C@H](c3ccccc3)[C@H](c3ccccc3)N2[C@@H]1c1ccccc1OCCO)C(=O)OC` was 1.18; that for `CC(C)NC(=O)[C@@]1(C)c2ccccc2C(=O)N(C(C)C)[C@H]1c1ccc(CO)cc1` was -0.465.

For `NCCCCCCNC(=O)[C@@H]1C[C@@H]2C(=O)N3CCC[C@H]3C(=O)N2[C@@H]1c1ccc(O)cc1`, the composite z-score came out at 0.636. With `CC(C)C(O)C1C=CC2C(=O)N(C)C(=O)C2N1Nc1ccccc1` (stereo unspecified), the composite z-score is 1.23. On the same count and under the same terms, next, `C=CC[C@]12N=C(c3ccc(OCCCO)cc3)O[C@H]1c1ccccc1N(C)C2=O`: 0.675.

With `CC(C)(C)OC(=O)CC[C@]1(C(=O)O)N=C(c2ccc(OCCCO)cc2)O[C@H]1c1ccccc1CN=[N+]=[N-]`, the composite z-score is 0.393. Still for that read-out and setting: the value for `COc1ccc(NN2C(C(O)c3ccco3)C=CC3C(=O)N(C4CCCCC4)C(=O)C32)cc1` (stereo unspecified) was 1.19; that for `CCOC(=O)[C@H]1C/C=C/C[C@H](C(=O)OCC)C(=O)O[C@H]2[C@@H](OC)O[C@H](CO)[C@@H](OC(=O)CCc3ccccc3)[C@@H]2OC1=O` was -0.185; that for `COCCOC(=O)N1C(=O)[C@@]2(c3cc(C#CCNC(N)=O)ccc31)[C@H](C(=O)N1CCCCCCC1)[C@H]1C(=O)O[C@H](c3ccccc3)[C@H](c3ccccc3)N1[C@@H]2c1ccc(O)cc1` was 0.128.

`O=C1c2ccccc2[C@](Cc2ccccc2I)(C(=O)NCc2ccccc2)[C@H](c2ccc(CO)cc2)N1C1CCCCC1` gave a composite z-score of 1.04. Still for that read-out and setting: the value for `C=CCOC(=O)[C@H]1[C@@H]2C(=O)O[C@@H](c3ccccc3)[C@@H](c3ccccc3)N2[C@@H](c2ccc(OCCOC(=O)[C@H]3C[C@H]4C(=O)N[C@@H](Cc5ccccc5)C(=O)N4[C@H]3c3ccc(O)cc3)cc2)[C@]12C(=O)Nc1ccc(I)cc12` was 0.958; that for `COCCCNC(=O)[C@@]1(Sc2ccc(C)cc2)CC(=O)N(Cc2cc(C(F)(F)F)cc(C(F)(F)F)c2)[C@@H]1c1ccc(CO)cc1` was -0.271. Same read-out and setting: next, `C=CCN1C(=O)[C@@]2(CCC(=O)OC(C)(C)C)N=C(c3ccc(OCCCO)cc3)O[C@H]2c2ccccc21`: 0.525.

`C=CCNC(=O)[C@@H]1[C@H]2C(=O)O[C@H](c3ccccc3)[C@H](c3ccccc3)N2[C@H](c2ccccc2OCCO)[C@@]12C(=O)N(C(=O)OCCOC)c1ccc(C#CC3=CCCCC3)cc12` came in with a composite z-score of 0.762. `COc1ccc(C(O)C2C=CC3C(=O)N(c4ccccc4)C(=O)C3N2Nc2ccc(C#N)cc2)c2ccccc12` (stereo unspecified): the composite z-score stood at 1.04. For the compound `COCCOC(=O)N1C(=O)[C@@]2(c3cc(C#CC4(O)CCCCCC4)ccc31)[C@H](c1ccccc1OCCO)N1[C@H](c3ccccc3)[C@H](c3ccccc3)OC(=O)[C@H]1[C@@H]2C(N)=O`, the composite z-score worked out at 1.02.

As for `C[C@]1(C(=O)NC2CC2)c2ccccc2C(=O)N(Cc2ccc(OC(F)(F)F)cc2)[C@H]1c1ccc(CO)cc1`, the composite z-score is -1.5. Still for that read-out and setting: the value for `C#CCNC(=O)[C@H](Cc1ccccc1)NC(=O)[C@@H](N=[N+]=[N-])C(C)C` was 0.349; that for `CC(C)(C)OC(=O)CC[C@]1(C(=O)NCCN2CCOCC2)N=C(c2ccc(OCCCO)cc2)O[C@H]1c1ccccc1` was 0.391. On the same count and under the same terms, the value for `[N-]=[N+]=NCc1ccccc1C[C@]1(C(=O)NCC(O)CO)N=C(c2ccc(OCCCO)cc2)O[C@H]1c1ccccc1CN=[N+]=[N-]` (stereo partly specified) was 0.205. The same measure, in the same setting: next, `COc1cc2c(cc1OC)CN(C(=O)[C@@H]1[C@H]3C(=O)O[C@H](c4ccccc4)[C@H](c4ccccc4)N3[C@H](c3ccccc3OCCO)[C@@]13C(=O)Nc1ccc(C#CC4(O)CCCCCC4)cc13)CC2`: 0.9; `C[C@@H](OCc1ccccc1)C1NC(=O)[C@@]23C(=O)N[C@@H](Cc4ccccc4)C2[C@H](C)[C@@]2(C)O[C@H]2C3/C=C/C/C=C\CNC(=O)CNC1=O` (stereo partly specified): -1.08; `COCCCNC(=O)[C@]1(CCC(=O)OC(C)(C)C)N=C(c2ccc(OCCCO)cc2)O[C@@H]1c1ccccc1`: 1.12. Turning to `CN(C)C(=O)[C@@]1(Cc2ccccc2N=[N+]=[N-])COC(c2ccc(OCCCO)cc2)=N1`, the composite z-score was determined as 0.51. Still for that read-out and setting: next, `CCCc1cccc(=O)o1`: 0.782. On the same count and under the same terms, next, `CC(C)C[C@@H]1NC(=O)[C@H]2C[C@@H](C(=O)NCCCCCC[N+](C)(C)C)[C@@H](c3cccc(OCCO)c3)N2C1=O`: 0.432. On the same count and under the same terms, next, `[N-]=[N+]=Nc1ccccc1C[C@]1(C(=O)NCc2ccccc2)N=C(c2ccc(OCCCO)cc2)O[C@H]1c1ccccc1`: 1.12; `C[C@@H]1ON(c2ccc(C(=O)OC(C)(C)C)cc2)[C@H](c2ccc(Br)cc2)[C@H]1C(=O)N1C(=O)OC[C@H]1Cc1ccccc1`: 0.377.

(Values after PubChem BioAssay.)
